Source: ChEMBL document CHEMBL4513216, “Probing the Open Global Health Chemical Diversity Library for Multistage-Active Starting Points for Next-Generation Antimalarials” (ACS Infect Dis, 2020)
In all, about 69,000 compounds went through this assay and about 8,600 (12%) showed an effect of 50% or more. This is one part of a sample in which strong results are shown more often than they occur.

System: Plasmodium berghei
Assay: Screen against P. berghei liver stage (PbLuc), transformed with Luciferase, at 10uM
Type: functional, HepG2
Details: tested at 10 uM

SMILES	INHIBITION [%]
O=C(NCc1nncn1C1CC1)c1ccccc1OCC1CC1	25.6
Cc1nc(NC(=O)C2CCCN(C(N)=O)C2)sc1-c1ccccc1 (stereo not given)	34.1
CN(Cc1ccc(-n2cccn2)cc1)C[C@@H]1CCCN2CCCC[C@H]12	70
Cn1c(N)c2c(=O)n(C)c(-c3ccc(Cl)cc3Cl)cc2c(C#N)c1=O	66
CN1CCN(C(=O)c2[nH]nnc2Nc2ccccc2F)CC1	5.18
CN1CCN(C2CCCC2)C(CCO)C1 (stereo not given)	7.24
CC(C)CC(=O)NCc1cccc(OCCN(C)C2CCOCC2)c1	71.3
CCOC(=O)N[C@H]1C[C@@H](C(=O)NCc2cccc(Cl)c2)N(C)C1	-0.71
c1ncn(CC2CCCN(Cc3nc(-c4ccoc4)no3)C2)n1 (stereo not given)	-34
N#CCCN(Cc1cccnc1)C(=O)c1cc(Cl)c[nH]1	30.3
COCc1ccccc1C(=O)N1CCCC1Cn1nc(C)cc1C (stereo not given)	-72.745
CC(C)c1noc(CN2CCN(C(=O)c3ccc(F)cc3)CC2)n1	16.8
CCOc1ncccc1NC(=O)N1CCN(c2ccc(O)cc2)CC1	-5.845
CC(=O)NC(C(=O)N1CCn2cncc2C1)C(C)C (stereo not given)	29.8
COCCN(Cc1ccc(F)cc1Cl)C(=O)c1csnn1	39.5
CC(=O)Nc1ccc(C(=O)N2CCSCC2c2ccc(C)o2)cc1 (stereo not given)	-14.3
CC(C)C(C)N(Cc1cnc2ccccc2n1)Cc1ccco1 (stereo not given)	47
CNc1nc(C)cc(NCc2cc(C)cc3c(C)c(C)[nH]c23)n1	87.9
CC(C)CCC(=O)N1CCN(C(C)c2nnc(CC(C)C)o2)CC1 (stereo not given)	13.8
CCOc1cc(=O)n2c(c1C(=O)OCc1ccc(C)cc1)CCCC2	32.2
COCCC1(CO)CCCN(C(=O)c2cc(Cl)ccc2F)C1 (stereo not given)	-2.43
CCOC1CCN(C(=O)Nc2ccc(=O)n(C)c2)CC1	33
COC(=O)C(NC(=O)c1cc(C)ccc1C)c1cccnc1 (stereo not given)	32.2
CC(C)OCc1nn(C)c2c1CCN(CC1CC1)C2	32.5

SMILES	INHIBITION [%]
O=C(Cc1cccc(F)c1)N1C[C@H]2CN(Cc3cccnc3)C[C@H]2C1	0.112
O=c1oc(-c2ccc(F)cc2)nn1CN1CCCCC1	23.7
CCn1ccc(-c2cc(NCCCOc3cccc(C)c3)nc(C)n2)n1	75.9
CCN(CC)c1ncc(Cl)c(C(=O)NC2CCc3nccn3C2)n1 (stereo not given)	76.7
CCOCC1CN(Cc2ccco2)Cc2nccn2C1 (stereo not given)	10.7
CC(=O)N1CCC2(CC1)CCN(S(=O)(=O)c1ccccc1)C2	-18.4
Cc1cccc(CNc2cc(C3CCCNC3)ccn2)n1 (stereo not given)	50.45
CCc1ccc2nc(NCCCN(CCO)CCO)cc(C)c2c1	42
CS(=O)(=O)N1CCO[C@@H]2CCN(Cc3ccncc3)CC[C@H]21	23.6
Cc1cccc(CN2C(=O)CCC23CCN(C(=O)c2ccco2)CC3)n1	-24.5
Cc1noc(CNC(=O)CN(C)c2nc3c(F)cccc3s2)n1	47
Cc1ccc(C(=O)N2CCC3(CC2)COCCN(S(C)(=O)=O)C3)cc1C	-4.88
Oc1ccc(Cl)cc1CNCc1cccc(C(F)(F)F)c1	27.4
FC(F)(F)Oc1cccc(CNCc2ccc(-n3cncn3)nc2)c1	20.9
COCCN(C/C=C/c1ccccc1)Cc1nccs1	-12.6
COc1cccc(CNc2cc(CO)ccc2Cl)c1	42.6
CN1CCC2(C=C(C(=O)N3CCCC3)c3ccccc32)CC1	26.4
COCC(=O)Nc1cnc(N2CCOCC2)nc1	26.9
CS(=O)(=O)NC[C@]12COC[C@H]1CN(CCc1ccccc1)C2	65.1
CC(=O)Nc1cccc(CN2CCCC2C(=O)Nc2nccs2)c1 (stereo not given)	34.6
Cc1ncc2c(n1)CCCC2NC(=O)c1ccccc1Cn1cncn1 (stereo not given)	64
COCCN1CCC2(CC1)CC(CC(N)=O)c1ccc(F)cc12 (stereo not given)	-8.85
CC1(C)CN=C(N2CCN(CC3CCCCO3)CC2)S1 (stereo not given)	27.6
O=C(C1CCC1)N1C2CCC(O)(CC2)C1CN1CCOCC1 (stereo not given)	16.2

SMILES	INHIBITION [%]
Cc1cccc(CN2C[C@@H]3OCCN(CC(=O)N(C)C)[C@@H]3C2)c1	39.4
Cc1nccn1C1CCCN(C(=O)C2=NN(C)C(=O)CC2)C1 (stereo not given)	51.6
CCOc1ccc(CN2CCc3nc4ccsc4c(=O)n3CC2)cc1	28
CN(C)C(=O)c1n[nH]c2c1CCN(Cc1nccs1)C2	-53.6
COCCN1CCC(Cc2cncc(-c3ccc(C(=O)O)cc3)n2)CC1	31.6
CS(=O)(=O)Cc1nc(CN2CCC(C(F)(F)F)CC2)cs1	52.2
CS(=O)(=O)NCc1nnc2n1CCN(Cc1cccnc1)C2	45.1
CO[C@@H]1CC[C@H]2[C@H]1OCCN2C(=O)c1nn(C)c2ccccc12	-9.23
CC(C)N1[C@H](Cn2cncn2)C[C@@H]2CN(Cc3nccn3C)CC[C@@H]21	37.6
CCNC(=O)C1(Cc2ccc(-c3ccccc3)cc2)CCCNC1 (stereo not given)	-0.232
CS(=O)(=O)CCNC(=O)N1CC2(CCCC2)c2ccccc21	-8.91
COCCCNC(=O)CN1CCC(c2ccccc2)C1 (stereo not given)	-4.99
CC(=O)c1cc(C(=O)N2Cc3ccccc3OC3(CCOCC3)C2)cs1	-26.2
C=Cc1ccc(C(=O)N2CCCC(Nc3ccc(F)cc3)C2)cc1 (stereo not given)	36.8
Cc1nc(C2CCCN2CCOCC2CC2)no1 (stereo not given)	-77.6
CCN1CCN(C(=O)COCc2nc(-c3ccncc3)no2)CC1	-2.92
CCNC(=O)[C@@H]1C[C@@H](N)CN1Cc1ccc(-c2ccccc2C#N)o1	23.9
Cc1noc(C)c1CN(C)C(=O)NC(C)Cc1ccco1 (stereo not given)	53.3
CC(C)Cc1nc(OCC(N)=O)c(C#N)c2c1CCCC2	51
Cc1ccc(C#N)c(N2CCC3(CCCN(C4CCOCC4)C3=O)C2)n1 (stereo not given)	-20.8
Cc1c(COc2ccccc2)cccc1NC(=O)N1CC[C@H](O)C1	26.9
Cc1ccc(C(CNCc2ncc[nH]2)N2CCOCC2)s1 (stereo not given)	60.3
